# Source: PubChem BioAssay (Tox21)
# Values without a mark were called inactive. Inconclusive results are not listed. A call without a number means that no potency is given here. Active and inactive are the calls of the source. Unless noted, calls come from the whole dose curve; as a rule, active = well fitted curve in the direction sought with a large enough effect in the repeat runs; inconclusive = weak or mixed curves; inactive = no such curve, though single readings can be large; an effect the other way counts as inactive or inconclusive.
# Columns and labels:
# [1] = qHTS assay to identify small molecule antagonists of the sonic hedgehog signaling (Shh) pathway (AID 1259369; calls by dose curve; note: nearly all actives have a fitted effect of over 45% in size; note: potency is the fitted concentration of half-maximal effect)
# Method in brief: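 For antagonist detection, the reporter line received test compounds together with conditioned medium, incubated 24hr at 37 C, 5% CO2, then luminescence was recorded following 30min room-temperature luciferase reagent incubation.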
# [2] = qHTS assay to identify small molecule agonists of the androgen receptor (AR) signaling pathway in the presence of an antagonist - cell viability counter screen (AID 1259379);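 note: MDA-kb2 human breast cancer cells carrying an MMTV luciferase reporter; series mostly up to about 92 µM; nearly all actives have a fitted effect of over 25% in size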
# Method in brief: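 Seed MDA-kb2 at 3,000 cells/well; incubate 5 hr, 37C, 0% CO2. Add nilutamide to 3.0uM final, then pin compounds at 15 concentrations. Incubate 16 hr. Add CellTiter-Fluor at 15 hr, read fluorescence after 1 hr.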
# [3] = qHTS assay to identify small molecule antagonists of the estrogen receptor beta (ER-beta) signaling pathway - cell viability counter screen (AID 1259382); note: nearly all actives have a fitted effect of over 55% in size; note: potency is the fitted concentration of half-maximal effect
# Method in brief: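 In this multiplexed counter screen, cells were seeded at 2,000 per well in medium with 2% charcoal-stripped FBS and incubated 6 hr before compound and 1nM final E2 were added. Sixteen hours later, ATP-based luminescence reported viability.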
# [4] = qHTS assay to identify small molecule agonists or antagonists of the thyroid stimulating hormone receptor (TSHR) signaling pathway - wild type cell line counter screen (AID 1259384; calls by dose curve)
# Method in brief: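 Wild-type HEK293 cells were plated 18 h at 37 C/5% CO2, pin-dosed with compound plus Ro20-1724 medium, held 30 min at room temperature, then given cAMP-d2 and anti-cAMP-cryptate; fluorescence was read after 1 h. Fifteen concentrations, triplicate.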
# [5] = target: Thyrotropin receptor (Homo sapiens) (UniProt P16473); assay: qHTS assay to identify small molecule antagonists of the thyroid stimulating hormone receptor (TSHR) signaling pathway (AID 1259385; calls by dose curve; note: nearly all actives have a fitted effect of over 20% in size; note: potency is the fitted concentration of half-maximal effect)
# Method in brief: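 TSHR-HEK293 cells were plated and held 18 h at 37C/5% CO2, then given compound plus Ro20-1724 and stimulated with TSH at 1.5 ng/mL final. After 30 min at room temperature, cAMP was detected with cAMP-d2/anti-cAMP-cryptate (1 h) by fluorescence.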
# [6] = qHTS assay to identify small molecule agonists of the estrogen receptor alpha (ER-alpha) signaling pathway in the presence of an antagonist - cell viability counter screen (AID 1259386);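 note: cells exposed to compounds for 22 h at 37 °C before the viability read; nearly all actives have a fitted effect of over 30% in size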; note: potency is the fitted concentration of half-maximal effect
# Method in brief: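 Viability counter screen using VM7Luc4E2 (full-length ER-alpha, four ERE-luciferase). The cells were treated with compounds alongside ICI-182,780 10.0nM for 22hr, and live-cell protease fluorescence was quantified with CellTiter-Fluor.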
# [7] = target: Progesterone receptor (Homo sapiens) (UniProt P06401); assay: qHTS assay to identify small molecule antagonists of the progesterone receptor (PR) signaling pathway (AID 1346795; active = well fitted inhibition curve with a large enough effect in the signal ratio in the repeat runs, not every such curve was filed as active; the % refers to the signal ratio; note: potency is the fitted concentration of half-maximal effect)
# Method in brief: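 Antagonist mode with agonist R5020 at 1 nM final and 16 hr incubation at 37C. Reporter was beta-lactamase driven by UAS in HEK293T (PR-UAS-bla), 2% charcoal-stripped serum; signal from LiveBLAzer FRET substrate, 2 hr at room temperature.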
# [8] = qHTS assay to identify small molecule antagonists of the progesterone receptor (PR) signaling pathway - cell viability counter screen (AID 1346798); note: nearly all actives have a fitted effect of over 50% in size; note: potency is the fitted concentration of half-maximal effect
# Method in brief: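 Cytotoxicity read as CellTiter-Glo luminescence (30 min, room temperature) in the same wells as the beta-lactamase readout. HEK293T PR-UAS-bla cells in charcoal-stripped 2% FBS received compound and R5020, then 16 h at 37C, 5% CO2.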
# [9] = qHTS assay to identify small molecule antagonists of the TGF-beta/Smad signaling pathway - cell viability counter screen (AID 1346824); note: nearly all actives have a fitted effect of over 50% in size
# Method in brief: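 SBE-bla HEK 293T cells were plated overnight at 37 C, then given compounds in DMSO plus TGF-beta1 (added as 0.25 ng/mL solution) for 5 hr. After the bla read, CellTiter-Glo was added to the same wells and luminescence read after 30 min at room temperature.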
# [10] = qHTS assay to identify small molecule agonists of the TGF-beta/Smad signaling pathway - cell viability counter screen (AID 1346829); note: top concentration of the series differs between compounds; nearly all actives have a fitted effect of over 45% in size
# Method in brief: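 SBE-bla HEK 293T cells plated overnight, compound exposure 5 hr at 37 C. Viability read in the same wells by CellTiter-Glo luminescence after 30 min at room temperature, following the beta-lactamase read.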
# [11] = qHTS assay to identify small molecule agonists of the TGF-beta/Smad signaling pathway (AID 1346859; active = well fitted activation curve with a large enough effect in the signal ratio in the repeat runs, not every such curve was filed as active; the % refers to the signal ratio; note: series mostly up to about 77 µM)
# Method in brief: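 Fluorescence (ex 405 nm; em 460 and 530 nm) was read 2 h after LiveBLAzer FRET substrate at RT. The preceding compound treatment of overnight-plated SBE-bla HEK293T cells lasted 5 h at 37 C.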
# [12] = qHTS assay to identify small molecule agonists of the estrogen receptor beta (ER-beta) signaling pathway - cell viability counter screen (AID 1259380); note: nearly all actives have a fitted effect of over 30% in size; note: potency is the fitted concentration of half-maximal effect
# Method in brief: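 CellTiter-Glo read, 30 min RT, same wells as bla assay; cells ER-beta-UAS-bla HEK293T; 16 hr compound, 37C; medium 2% charcoal-stripped FBS.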
# [13] = target: Estrogen receptor (Homo sapiens) (UniProt P03372); assay: qHTS assay to identify small molecule agonists of the estrogen receptor alpha (ER-alpha) signaling pathway in the presence of an antagonist (AID 1259383; calls by dose curve; note: nearly all actives have a fitted effect of over 15% in size; note: potency is the fitted concentration of half-maximal effect; for activation: top concentration of the series differs between compounds)
# Method in brief: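 Stably transfected VM7Luc4E2 reporter cells, kept 5 days in charcoal-stripped serum, received ICI-182,780 at 10.0nM final before compound addition. Following 22hr incubation at 37C and 5% CO2, luciferase signal was read by luminescence.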
# [14] = target: Thyrotropin-releasing hormone receptor (Homo sapiens) (UniProt P34981); assay: qHTS assay to identify small molecule antagonists of the thyrotropin-releasing hormone receptor (TRHR) signaling pathway (AID 1346877; active = well fitted inhibition curve with a large enough effect in the repeat runs, not every such curve was filed as active; note: series mostly up to about 51 µM)
# Method in brief: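 Following an 18 h incubation at 37 °C and a 2 h calcium dye load, TRHR-HEK293 cells were exposed to compound (5 min, room temperature) and challenged with TRH, 1 nM final.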
# [15] = target: Thyrotropin-releasing hormone receptor (Homo sapiens) (UniProt P34981); assay: qHTS assay to identify small molecule agonists of the thyrotropin-releasing hormone receptor (TRHR) signaling pathway (AID 1346891; calls by dose curve; note: series mostly up to about 58 µM)
# Method in brief: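 Agonist-mode intracellular calcium readout: kinetic fluorescence over 3 min at 1 s intervals after compound addition to TRHR-HEK293 cells (18 h seeded, 2 h dye-loaded at 37 C). Fifteen concentrations, triplicates.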
# [16] = target: Progesterone receptor (Homo sapiens) (UniProt P06401); assay: qHTS assay to identify small molecule agonists of the progesterone receptor (PR) signaling pathway (AID 1346784; calls by dose curve; note: nearly all actives have a fitted effect of over 30% in size)
# Method in brief: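 Agonist qHTS: compounds pinned onto 3,000 PR-UAS-bla HEK 293T cells per well in charcoal-stripped serum medium, 16hr at 37C, then beta-lactamase activity measured by LiveBLAzer FRET fluorescence after 2 hours at room temperature.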
# [17] = qHTS assay to identify small molecule agonists of the progesterone receptor (PR) signaling pathway - cell viability counter screen (AID 1346799; calls by dose curve; note: nearly all actives have a fitted effect of over 45% in size; note: potency is the fitted concentration of half-maximal effect)
# Method in brief: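 Cytotoxicity measured by CellTiter-Glo luminescence (30 min, RT) in the same wells as the PR beta-lactamase agonist read. Those HEK293T cells had 16 h compound treatment at 37 C in 2% charcoal-stripped FBS medium.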
# [18] = target: Estrogen receptor beta (Homo sapiens) (UniProt Q92731); assay: qHTS assay to identify small molecule agonists of the estrogen receptor beta (ER-beta) signaling pathway (AID 1259377; active = well fitted activation curve with a large enough effect in the signal ratio in the repeat runs, not every such curve was filed as active; the % refers to the signal ratio; note: potency is the fitted concentration of half-maximal effect)
# Method in brief: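 Ratiometric beta-lactamase FRET read-out came after 2 h substrate loading at room temperature. It followed 16 h compound treatment at 37C of GripTite HEK293T cells carrying a UAS-bla reporter, plated in 2% charcoal-stripped FBS medium.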
# [19] = target: Estrogen receptor beta (Homo sapiens) (UniProt Q92731); assay: qHTS assay to identify small molecule antagonists of the estrogen receptor beta (ER-beta) signaling pathway (AID 1259378; active = well fitted inhibition curve with a large enough effect in the signal ratio in the repeat runs, not every such curve was filed as active; the % refers to the signal ratio)
# Method in brief: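 ER-beta-UAS-bla HEK293T (GripTite) cells in 2% charcoal-stripped FBS medium were preincubated 6 hr at 37C, dosed with compound, then stimulated with 1 nM E2 (final) for 16 hr; beta-lactamase reporter read by B/G FRET fluorescence after 2 hr substrate loading.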
# [20] = target: Androgen receptor (Homo sapiens) (UniProt P10275); assay: qHTS assay to identify small molecule agonists of the androgen receptor (AR) signaling pathway in the presence of an antagonist (AID 1259381; calls by dose curve; note: nearly all actives have a fitted effect of over 15% in size)
# Method in brief: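 Test compounds at 15 concentrations were incubated for 16hr with MDA-kb2 reporter cells in presence of 3.0uM nilutamide (final). Signal: ONE-Glo luciferase luminescence.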
# Chain of Estrogen receptor (Homo sapiens) (P03372 whole entry, looked up): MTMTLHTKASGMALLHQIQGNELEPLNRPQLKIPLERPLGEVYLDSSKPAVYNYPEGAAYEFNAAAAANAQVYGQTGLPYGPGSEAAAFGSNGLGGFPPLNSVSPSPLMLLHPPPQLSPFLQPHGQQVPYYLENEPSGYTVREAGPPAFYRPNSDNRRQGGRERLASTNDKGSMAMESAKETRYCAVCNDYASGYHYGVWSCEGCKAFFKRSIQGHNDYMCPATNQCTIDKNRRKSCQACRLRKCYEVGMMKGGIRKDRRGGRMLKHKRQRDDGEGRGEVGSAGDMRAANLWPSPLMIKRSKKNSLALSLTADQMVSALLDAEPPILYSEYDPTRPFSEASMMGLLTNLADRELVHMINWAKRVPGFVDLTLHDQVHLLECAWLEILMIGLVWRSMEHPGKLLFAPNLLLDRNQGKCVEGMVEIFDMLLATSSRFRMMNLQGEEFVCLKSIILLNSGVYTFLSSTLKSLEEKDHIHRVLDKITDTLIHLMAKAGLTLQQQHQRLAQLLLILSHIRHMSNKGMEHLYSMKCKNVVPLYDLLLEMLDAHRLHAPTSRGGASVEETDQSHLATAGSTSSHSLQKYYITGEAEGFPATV
# Chain of Progesterone receptor (Homo sapiens) (P06401 whole entry, looked up): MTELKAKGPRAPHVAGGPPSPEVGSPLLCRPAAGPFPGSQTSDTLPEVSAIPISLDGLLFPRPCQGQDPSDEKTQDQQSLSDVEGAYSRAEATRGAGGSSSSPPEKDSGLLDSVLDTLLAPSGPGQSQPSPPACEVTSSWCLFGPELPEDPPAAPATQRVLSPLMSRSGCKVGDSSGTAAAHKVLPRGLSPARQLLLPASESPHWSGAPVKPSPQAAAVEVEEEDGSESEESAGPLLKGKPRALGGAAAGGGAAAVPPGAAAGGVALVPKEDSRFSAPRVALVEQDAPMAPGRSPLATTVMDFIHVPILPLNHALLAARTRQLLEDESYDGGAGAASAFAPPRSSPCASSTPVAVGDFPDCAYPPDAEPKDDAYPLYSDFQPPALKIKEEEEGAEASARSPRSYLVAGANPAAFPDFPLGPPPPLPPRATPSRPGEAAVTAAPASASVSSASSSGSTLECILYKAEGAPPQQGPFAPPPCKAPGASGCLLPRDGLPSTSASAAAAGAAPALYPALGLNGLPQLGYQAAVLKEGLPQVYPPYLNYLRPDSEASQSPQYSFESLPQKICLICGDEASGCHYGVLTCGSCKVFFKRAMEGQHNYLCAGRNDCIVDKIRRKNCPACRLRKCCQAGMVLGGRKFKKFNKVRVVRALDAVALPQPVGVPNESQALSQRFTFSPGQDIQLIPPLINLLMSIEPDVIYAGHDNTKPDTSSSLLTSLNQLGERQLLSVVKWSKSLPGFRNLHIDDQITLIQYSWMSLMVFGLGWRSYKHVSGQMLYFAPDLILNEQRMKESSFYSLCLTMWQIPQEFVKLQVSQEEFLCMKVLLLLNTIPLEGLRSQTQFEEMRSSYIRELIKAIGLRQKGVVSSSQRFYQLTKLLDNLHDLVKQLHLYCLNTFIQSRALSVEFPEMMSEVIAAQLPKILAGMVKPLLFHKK
# Chain of Estrogen receptor beta (Homo sapiens) (Q92731 whole entry, looked up): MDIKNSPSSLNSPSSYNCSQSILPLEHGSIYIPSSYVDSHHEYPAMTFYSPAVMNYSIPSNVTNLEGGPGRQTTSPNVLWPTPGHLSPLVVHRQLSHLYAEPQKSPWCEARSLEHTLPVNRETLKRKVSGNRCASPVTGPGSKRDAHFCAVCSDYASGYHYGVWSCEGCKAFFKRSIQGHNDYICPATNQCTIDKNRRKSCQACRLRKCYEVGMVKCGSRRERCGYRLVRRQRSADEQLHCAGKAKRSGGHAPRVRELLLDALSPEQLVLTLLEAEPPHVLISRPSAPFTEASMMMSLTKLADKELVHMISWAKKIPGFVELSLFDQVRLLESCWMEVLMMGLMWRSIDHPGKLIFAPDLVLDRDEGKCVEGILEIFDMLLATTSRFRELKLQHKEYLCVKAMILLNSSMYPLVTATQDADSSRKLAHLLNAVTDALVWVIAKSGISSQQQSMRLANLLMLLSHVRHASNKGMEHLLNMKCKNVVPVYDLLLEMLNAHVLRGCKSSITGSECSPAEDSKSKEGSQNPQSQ
# Chain of Thyrotropin-releasing hormone receptor (Homo sapiens) (P34981 whole entry, looked up): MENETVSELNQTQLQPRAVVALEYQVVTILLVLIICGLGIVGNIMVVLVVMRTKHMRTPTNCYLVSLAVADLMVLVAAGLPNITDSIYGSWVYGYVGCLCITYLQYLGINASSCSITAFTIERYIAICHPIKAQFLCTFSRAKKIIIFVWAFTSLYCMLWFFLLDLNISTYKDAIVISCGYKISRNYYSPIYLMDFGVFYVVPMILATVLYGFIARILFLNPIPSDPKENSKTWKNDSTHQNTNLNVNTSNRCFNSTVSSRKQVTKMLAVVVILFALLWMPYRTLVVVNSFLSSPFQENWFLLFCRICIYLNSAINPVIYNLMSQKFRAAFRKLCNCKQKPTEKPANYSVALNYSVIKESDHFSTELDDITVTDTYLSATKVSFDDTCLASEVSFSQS
# Chain of Androgen receptor (Homo sapiens) (P10275 whole entry, looked up): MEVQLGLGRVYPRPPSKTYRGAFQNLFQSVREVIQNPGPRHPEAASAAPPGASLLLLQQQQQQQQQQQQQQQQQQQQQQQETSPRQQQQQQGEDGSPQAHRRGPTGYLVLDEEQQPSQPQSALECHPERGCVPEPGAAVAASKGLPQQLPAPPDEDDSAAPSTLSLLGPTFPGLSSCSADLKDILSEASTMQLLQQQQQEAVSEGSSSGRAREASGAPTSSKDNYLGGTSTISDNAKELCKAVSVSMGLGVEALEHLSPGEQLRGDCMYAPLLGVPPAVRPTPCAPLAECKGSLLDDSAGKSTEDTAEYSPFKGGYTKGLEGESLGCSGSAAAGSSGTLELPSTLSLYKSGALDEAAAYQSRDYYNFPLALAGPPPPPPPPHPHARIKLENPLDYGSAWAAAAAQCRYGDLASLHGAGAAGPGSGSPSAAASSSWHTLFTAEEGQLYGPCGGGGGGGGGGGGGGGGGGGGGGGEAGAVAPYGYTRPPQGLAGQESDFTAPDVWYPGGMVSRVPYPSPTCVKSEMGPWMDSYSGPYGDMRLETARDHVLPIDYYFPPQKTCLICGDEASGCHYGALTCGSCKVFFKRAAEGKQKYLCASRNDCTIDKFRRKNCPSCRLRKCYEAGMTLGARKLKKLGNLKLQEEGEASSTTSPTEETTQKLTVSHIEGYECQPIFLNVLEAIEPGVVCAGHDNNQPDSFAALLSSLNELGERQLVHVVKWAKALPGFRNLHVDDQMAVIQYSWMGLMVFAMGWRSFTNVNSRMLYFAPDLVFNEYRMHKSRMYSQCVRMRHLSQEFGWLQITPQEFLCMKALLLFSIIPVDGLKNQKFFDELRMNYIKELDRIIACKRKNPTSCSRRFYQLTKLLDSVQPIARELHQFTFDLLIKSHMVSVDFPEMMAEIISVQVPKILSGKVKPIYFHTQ
# Chain of Thyrotropin receptor (Homo sapiens) (P16473 whole entry, looked up): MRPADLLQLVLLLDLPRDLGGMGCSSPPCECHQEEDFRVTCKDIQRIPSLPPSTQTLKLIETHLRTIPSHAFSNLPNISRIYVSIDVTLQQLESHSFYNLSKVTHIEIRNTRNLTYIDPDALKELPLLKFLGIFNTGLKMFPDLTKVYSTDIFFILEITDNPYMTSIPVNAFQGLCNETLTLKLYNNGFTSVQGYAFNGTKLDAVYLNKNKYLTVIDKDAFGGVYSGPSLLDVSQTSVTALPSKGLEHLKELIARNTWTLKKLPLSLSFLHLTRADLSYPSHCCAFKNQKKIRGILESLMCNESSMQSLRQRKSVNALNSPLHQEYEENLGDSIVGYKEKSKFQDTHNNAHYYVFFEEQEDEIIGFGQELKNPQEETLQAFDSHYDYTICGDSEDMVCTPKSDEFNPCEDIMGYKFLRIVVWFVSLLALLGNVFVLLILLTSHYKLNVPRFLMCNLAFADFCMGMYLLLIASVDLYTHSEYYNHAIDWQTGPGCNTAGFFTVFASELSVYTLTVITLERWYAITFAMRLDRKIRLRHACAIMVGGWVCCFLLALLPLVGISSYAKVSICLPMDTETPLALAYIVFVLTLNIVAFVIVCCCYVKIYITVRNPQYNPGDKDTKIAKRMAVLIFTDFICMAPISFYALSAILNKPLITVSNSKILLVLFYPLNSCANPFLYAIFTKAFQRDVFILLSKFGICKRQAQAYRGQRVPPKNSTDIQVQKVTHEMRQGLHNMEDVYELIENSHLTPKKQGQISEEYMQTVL
Compound,Potency [1],Potency [2],Potency [3],Potency [4],Potency [5],Potency [6],Potency [7],Potency [8],Potency [9],outcome [10],Potency [11],Potency [12],Potency [13],outcome [14],Potency [15],Potency [16],Potency [17],Potency [18],Potency [19],Potency [20]
CCCCCCc1ccc(-c2ccc(C#N)cc2)cc1,inactive,inactive,inactive,inactive,inactive,inactive,21.3 µM (active),inactive,inactive,inactive,inactive,–,–,–,–,–,–,–,–,–
C/C=C(/C(=C/C)c1ccc(OC(C)=O)cc1)c1ccc(OC(C)=O)cc1,29.8 µM (active),inactive,inactive,inactive,inactive,inactive,8.41 µM (active),inactive,inactive,–,inactive,inactive,0.0133 µM (active),inactive,inactive,–,–,–,–,–
CC(C)O.CC(C)O.CCOC(=O)/C=C(\C)O.CCOC(=O)/C=C(\C)O.[Ti],inactive,inactive,inactive,inactive,inactive,inactive,inactive,inactive,inactive,–,inactive,inactive,–,–,–,inactive,inactive,–,–,–
O=C1CCC(=O)O1,inactive,inactive,inactive,–,–,inactive,inactive,inactive,inactive,–,inactive,inactive,inactive,inactive,inactive,inactive,inactive,–,–,–
CCCCCCOC(=O)NC(=N)c1ccc(NCc2nc3cc(C(=O)N(CCC(=O)OCC)c4ccccn4)ccc3n2C)cc1,1.19 µM (active),–,11.9 µM (active),inactive,29.8 µM (active),26.6 µM (active),–,21.1 µM (active),–,–,–,11.9 µM (active),–,inactive,inactive,inactive,18.8 µM (active),–,–,–
CCCCNc1ccc(C(=O)OCCOCCOCCOCCOCCOCCOCCOCCOCCOC)cc1,–,inactive,inactive,inactive,inactive,–,inactive,–,inactive,–,inactive,–,inactive,inactive,inactive,inactive,–,inactive,inactive,–
C/C=C/C=C/CO,–,inactive,inactive,inactive,inactive,inactive,inactive,inactive,inactive,inactive,inactive,inactive,–,–,–,inactive,inactive,inactive,inactive,–
COc1ccc(C(=O)c2ccc(OC)cc2O)c(O)c1,–,inactive,inactive,inactive,inactive,inactive,–,inactive,inactive,–,inactive,inactive,–,inactive,inactive,inactive,–,48.9 µM (active),inactive,inactive
CCOC(=O)COC(=O)c1cc(Oc2ccc(C(F)(F)F)cc2Cl)ccc1[N+](=O)[O-],–,inactive,inactive,inactive,inactive,inactive,–,inactive,inactive,inactive,–,inactive,–,–,–,–,inactive,inactive,inactive,inactive
COc1cccc(N(C)C(=S)Oc2ccc3c(c2)CCCC3)n1,–,inactive,inactive,–,–,inactive,18.8 µM (active),inactive,inactive,inactive,inactive,–,–,–,inactive,–,inactive,inactive,inactive,–
CCc1cc(C2=C(C(=O)O)N(c3ccccc3C(F)(F)F)S(=O)(=O)c3ccccc32)cc2c1OCO2,inactive,–,–,–,–,–,–,–,inactive,inactive,inactive,15.2 µM (active),–,inactive,inactive,inactive,–,–,–,–
O=P(O)(OCc1ccccc1)OCc1ccccc1,–,inactive,inactive,inactive,inactive,inactive,inactive,inactive,inactive,inactive,inactive,inactive,inactive,–,–,inactive,inactive,inactive,inactive,–
CN(C)CCCN1c2ccccc2Sc2ccccc21,11.9 µM (active),–,26.6 µM (active),–,–,inactive,–,–,inactive,inactive,inactive,21.1 µM (active),–,–,inactive,inactive,–,–,–,–
CC1=CCCC(C)(C)C12CCC(C)O2 (configuration not stated),–,inactive,inactive,inactive,inactive,inactive,inactive,inactive,inactive,inactive,inactive,inactive,–,inactive,inactive,–,inactive,inactive,inactive,–
Cc1cc(N)c2cc(NC(=O)Nc3ccc4nc(C)cc(N)c4c3)ccc2n1,–,inactive,inactive,–,–,inactive,–,–,inactive,inactive,inactive,inactive,–,–,inactive,inactive,–,inactive,inactive,inactive
CC1(c2ccccc2)OC(C(=O)O)=CC1=O (configuration not stated),–,inactive,inactive,inactive,inactive,inactive,inactive,inactive,–,inactive,inactive,inactive,–,inactive,inactive,inactive,inactive,inactive,inactive,–
CNCCCN1c2ccccc2CCc2ccccc21,5.96 µM (active),–,23.7 µM (active),inactive,29.8 µM (active),inactive,–,18.8 µM (active),inactive,inactive,inactive,23.7 µM (active),–,–,–,inactive,21.1 µM (active),–,–,inactive
COC(=O)C1=C(C)NC(COC(N)=O)=C(C(=O)OC(C)C)C1c1cccc(Cl)c1Cl (configuration not stated),–,inactive,inactive,inactive,inactive,inactive,–,–,inactive,inactive,–,–,–,–,–,inactive,–,inactive,inactive,inactive
